Hit rate of the full screen: of about 370,000 compounds, about 3,000 (0.81%) were called active. The sample as a whole holds a higher share of actives than the screen did. A number with no mark means an inactive call.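 How the source made its calls: active means activity above about 14% (limit read from the data; passing the limit was not always enough); inactive means the rest.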

Chain of Nuclear receptor subfamily 1 group D member 1 (Homo sapiens) (P20393 whole entry, looked up): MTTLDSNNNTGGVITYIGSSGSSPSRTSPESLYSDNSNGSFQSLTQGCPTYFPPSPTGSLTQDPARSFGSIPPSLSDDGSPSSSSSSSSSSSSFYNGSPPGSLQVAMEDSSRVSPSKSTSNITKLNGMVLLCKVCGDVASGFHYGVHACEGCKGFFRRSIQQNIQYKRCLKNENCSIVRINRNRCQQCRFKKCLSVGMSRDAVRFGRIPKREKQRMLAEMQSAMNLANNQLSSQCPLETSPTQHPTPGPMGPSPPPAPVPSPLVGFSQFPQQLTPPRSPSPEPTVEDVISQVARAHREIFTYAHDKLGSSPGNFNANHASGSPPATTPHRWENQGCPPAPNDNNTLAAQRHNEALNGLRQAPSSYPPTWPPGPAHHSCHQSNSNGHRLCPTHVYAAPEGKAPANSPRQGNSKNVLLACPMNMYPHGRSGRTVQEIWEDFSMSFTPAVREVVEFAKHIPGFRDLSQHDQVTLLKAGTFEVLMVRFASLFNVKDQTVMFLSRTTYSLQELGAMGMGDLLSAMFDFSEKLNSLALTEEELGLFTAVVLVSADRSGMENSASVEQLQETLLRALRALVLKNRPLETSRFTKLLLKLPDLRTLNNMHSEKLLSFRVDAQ

The assay has as its target Nuclear receptor subfamily 1 group D member 1 (Homo sapiens) (UniProt P20393). Description: modulators of Rev-erb alpha DNA binding, primary screen, biochemical, FITC-DNA, fluorescence polarization, uHTS (AID 1259318).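 Further: 0% = DMSO wells with 35 nM protein and 100% = DMSO wells with 750 nM protein.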 To be noted: Rev-erbα–FITC-DNA binding, 90 min, at 10 µM, stronger effect = higher value.
For `COc1ccc(CCNC(=O)CCC(=O)NC2CCCCC2)cc1OC`, the activity is -2.47%.

On to `CO/N=C(\C(=O)N[C@@H]1C(=O)N2C(C(=O)O)=CCS[C@H]12)c1csc(N)n1`, for which the activity was -1.64%.

In the case of `COc1cc(OC)c(N2CC(C(=O)Nc3cc(Cl)ccc3N3CCOCC3)CC2=O)cc1Cl` (stereo unspecified), the activity was 15.7% (active).

Regarding `C=CCn1c(=NC(=O)c2cccs2)sc2cc(NC(C)=O)ccc21`, the activity was 31.9% (active).

For the compound `C=CCOC/C=C/C#CCN(CC=C)Cc1ccc(OC)cc1OC`, the activity is 6.98%.

Turning to `O=C(COC(=O)c1cccc(Br)c1)Nc1cccc2c1C(=O)c1ccccc1C2=O`, the activity is 114% (active).

With `Cc1ccn2c(=O)nc(SCC(=O)NCc3ccc4c(c3)OCO4)nc2c1`, the activity was -6.16%.

As for `COc1ccc(/C=C2\CC3(OC(C)=O)CCCN2C3)cc1` (stereo unspecified), the activity was 1.87%.

As to `CN(C)S(=O)(=O)c1ccc(N2CCCC2)c(C(=O)Nc2cccc(F)c2)c1`, the activity is 6.34%.

As for `CCOc1ccc(C)cc1S(=O)(=O)NC1CCCCCC1`, the activity was 4.62%.

In the case of `CCC(C(=O)NC1CCCCC1)N(C(=O)c1snc(C(N)=O)c1N)c1ccc(OC)cc1OC` (stereo unspecified), the activity is 2.92%.

Consider `COc1ccc(OC)c(C2C3=C(N=c4s/c(=C\c5cccc(O)c5)c(=O)n42)c2ccccc2CC3)c1` (stereo unspecified), for which the activity was -1.04%.

`COc1ccc(-c2c(C#Cc3ccsc3)c3cc(-c4ccc(CN5CCOCC5)cc4)ccc3n2C)cc1`: the activity is 3.65%.

`COc1ccc(-c2csc3ncnc(N4CCN(S(=O)(=O)c5ccccc5C#N)CC4)c23)cc1`: the activity is 28.3% (active).

Consider `CSc1ccccc1C(=O)OCC(=O)N1CCN(C(C)=O)CC1`, for which the activity was -6.48%.

Take `CCOC(=O)c1c(C)oc2cc(Br)c(OCC(N)=O)cc12`: the activity is 27.8% (active).

For the compound `CCOc1ccc(-c2nnc3ccc(SC)nn23)cc1`, the activity is 48.8% (active).

Turning to `COc1ccc(N(C(=O)c2snc(C(N)=O)c2N)C(C(=O)NC2CCCC2)c2ccco2)cc1OC` (stereo unspecified), the activity was 4.63%.

With `O=C(Nc1cccnc1)c1noc2c1CCCCC2`, the activity was 0.99%.

On to `COc1ccc(C(=O)COC(=O)C(O)c2ccccc2)c(OC)c1` (stereo unspecified), for which the activity was 7.39%.

Turning to `CCC(C(=O)NC1CCCC1)N(C(=O)c1snc(C(N)=O)c1N)c1ccc2c(c1)OCCO2` (stereo unspecified), the activity was 34.2% (active).

`COCc1c(C(=O)N/N=C/C2CC=CCC2)nnn1-c1nonc1N` (stereo unspecified): the activity is -3.01%.

For `COc1ccccc1NC(=O)COC(=O)CNC(=O)C1CCCCC1`, the activity is -2.69%.

In the case of `CC(Sc1ccccc1F)C(=O)Nc1cccc(S(=O)(=O)N2CCOCC2)c1` (stereo unspecified), the activity is -3.07%.

Consider `O=C(COC(=O)c1cccc(Cl)c1)Nc1ccc2[nH]c(=O)[nH]c2c1`, for which the activity is -0.59%.

Consider `O=C(CC12CC3CC(CC(C3)C1)C2)NCc1ccco1`, for which the activity is -3.49%.

`COc1ccc2sc(-c3ccccc3OC)c(-c3ccc(OCCN4CCCC4)cc3)c2c1`: the activity was 2.94%.

With `Cn1nccc1NS(=O)(=O)c1ccc(F)cc1`, the activity was 3.3%.

With `COc1ccc(S(=O)(=O)N2CCSCC2)cc1`, the activity was -4.2%.

For `CC(C)N(C(=O)Cn1c(SCC(=O)N2CCN(c3ccccc3)CC2)nc2ccccc21)C(C)C`, the activity was 1.23%.

With `O=C1CCCC2=C1C(c1ccccc1)n1c(s/c(=C/c3cccc(F)c3)c1=O)=N2` (stereo unspecified), the activity is 35% (active).

`Cc1ccc(-n2c(COc3ccccc3)nnc2SCC(=O)Nc2ccc3c(c2)OCCO3)cc1`: the activity was 1.23%.

In the case of `O=C(Nc1cccc(-n2cnnn2)c1)c1cccnc1`, the activity is 1.66%.

As to `O=C(N/N=C/c1ccc(OCC2COCCO2)cc1)c1ccc(Br)cc1` (stereo unspecified), the activity is -0.42%.

In the case of `Cc1nc(N2CCN(c3ccccn3)CC2)c2c(C)c(C(=O)Nc3ccc(F)c(Cl)c3)sc2n1`, the activity was 32% (active).

Take `Cc1ccc(-c2nc3c(C)cc(Br)cn3c2Cc2ccccc2)cc1`: the activity is 27% (active).

Take `Clc1ccc(-n2c(COc3ccccc3)nnc2SCc2nc3ccccc3[nH]2)cc1`: the activity is -0.37%.

Consider `COc1cc(C(=O)OCc2cc(=O)n3ccsc3n2)ccc1OC(C)C`, for which the activity was -8.61%.

Regarding `CCCCCC1CC(COc2ccccc2)OC1=O` (stereo unspecified), the activity is 3.77%.

Consider `CN(CCc1ccccn1)S(=O)(=O)c1ccc2c3c(cccc13)C(=O)N2`, for which the activity is 1.1%.

In the case of `O=S(=O)(c1ccccc1)N1CCC(c2nc3ccccc3o2)CC1`, the activity is -9.25%.

With `CCc1cccc(NC(=S)N(CCN(C)C)C2CCN(C(C)C)CC2)c1`, the activity was -2.21%.

`CS(=O)(=O)Nc1cccc(C2=NN(C(=O)c3cccc(F)c3)C(c3cccs3)C2)c1` (stereo unspecified): the activity is 1.7%.

Turning to `CCN(CC)c1ccc2cc(C(N)=O)/c(=N\NC(=O)c3ccncc3)oc2c1`, the activity was 35.1% (active).

Take `CC(C)C(C#CC1CC1)N(Cc1ccc2c(c1)OCO2)C(N)=NC(=O)/C=C/c1cccc(C(F)(F)F)c1` (stereo unspecified): the activity was -2.7%.

As to `S=C1Nc2cc(Cl)ccc2Sc2ccccc21`, the activity was -3.11%.

`CC(=O)C1=C(C)N(Cc2ccc(Cl)cc2)C(=S)NC1c1ccc(F)cc1` (stereo unspecified): the activity is 0.1%.

Turning to `Cn1c(N)cc(-c2ccc(F)cc2)c(C#N)c1=O`, the activity was -1.46%.

For the compound `CCn1c(SCC(=O)N(C)C2CCS(=O)(=O)C2)nnc1-c1cccs1` (stereo unspecified), the activity is 1.18%.

With `COc1cc2c(cc1NC(=O)COC(=O)/C=C/c1ccccc1)oc1ccccc12`, the activity is -1.34%.

Consider `O=C(O)c1ccn(COc2ccc(Br)cc2)n1`, for which the activity is -0.74%.

As for `CC1=CC[C@H](C(C)(C)O)CC1`, the activity is 1.53%.

For the compound `Cc1nc(CNc2ncnc3ccc(-c4ccc5c(c4)OCO5)cc23)cs1`, the activity is -0.38%.

On to `COCCCNC(=O)CN1CCN(Cc2ccccc2Cl)C1=O`, for which the activity was -7.51%.

Regarding `COC(=O)c1sc(NC(=O)c2ccc(OC)cc2OC)nc1C`, the activity was 28.7% (active).

Consider `COc1ccc(-n2nc3c(N4CCC(C(=O)NCc5ccccc5)CC4)nnc(C)c3c2C)cc1`, for which the activity was 54.2% (active).

These data come from PubChem BioAssay AID1259318 (Sanford-Burnham Center for Chemical Genomics, 2017).
